Screening data (PubChem BioAssay)
JMJD2E inh: blocks human JMJD2E demethylase activity; B2RXH2; JMJD2E catalytic domain, FDH-coupled NADH fluorescence (FDH is formaldehyde dehydrogenase); Potency, µM (series often up to 57.1 µM), actives largely listed as inhibitors; 230,000 tested, 1.6% active; active means well fitted inhibition curve with a large enough effect, not every such curve was filed as active; inconclusive means small, poorly fitted or top-dose-only effect, or another doubt; inactive means no such curve, though single readings can be large or run the other way; further: nearly all actives have a fitted effect of over 50% in size
Target sequence (B2RXH2 1-337 limits assumed): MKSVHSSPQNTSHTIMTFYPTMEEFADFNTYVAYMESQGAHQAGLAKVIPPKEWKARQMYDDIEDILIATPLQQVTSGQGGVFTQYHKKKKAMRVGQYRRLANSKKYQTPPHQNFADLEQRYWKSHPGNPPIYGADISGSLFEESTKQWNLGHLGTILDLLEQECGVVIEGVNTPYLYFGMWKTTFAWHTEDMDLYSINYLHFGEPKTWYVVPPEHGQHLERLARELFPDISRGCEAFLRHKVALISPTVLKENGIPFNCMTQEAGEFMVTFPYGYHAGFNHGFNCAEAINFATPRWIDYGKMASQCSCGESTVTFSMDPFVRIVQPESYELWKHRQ
BLM inh: blocks DNA unwinding by human BLM helicase. 350,000 tested, 0.2% active. Potency, µM (top dose mostly 56.1 µM), usual class: inhibitors. recombinant BLM DNA unwinding, fluorescence dequenching; further: nearly all actives have a fitted effect of over 35% in size
GoLoco inh red: RGS12 GoLoco-Gai1 interaction inhibition; P63096; 230,000 tested, 0.44% active; Gai1:RGS12 GoLoco peptide FP, rhodamine, 10 min; Potency, µM (doses to about 61.6 µM), most hits filed as inhibitors; active means well fitted inhibition curve with a large enough effect, not every such curve was filed as active; inactive means no such curve, though single readings can be large or run the other way; further: nearly all actives have a fitted effect of over 30% in size
Target sequence (P63096 whole entry, looked up): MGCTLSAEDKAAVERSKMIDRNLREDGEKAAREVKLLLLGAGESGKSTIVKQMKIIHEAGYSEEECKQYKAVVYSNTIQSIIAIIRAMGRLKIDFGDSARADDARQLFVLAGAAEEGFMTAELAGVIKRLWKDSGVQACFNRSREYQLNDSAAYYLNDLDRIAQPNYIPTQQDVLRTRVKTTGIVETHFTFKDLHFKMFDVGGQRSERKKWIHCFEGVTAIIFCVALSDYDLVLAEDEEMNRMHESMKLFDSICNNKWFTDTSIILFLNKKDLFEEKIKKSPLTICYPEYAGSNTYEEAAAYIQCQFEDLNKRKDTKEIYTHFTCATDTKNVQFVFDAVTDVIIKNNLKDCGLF
RECQ1 helicase: blocks DNA unwinding by human RECQ1 | 240,000 tested, 0.54% active | RECQ1 DNA unwinding, red fluorescence kinetic read | Potency, µM (top dose mostly 57.3 µM), hits mostly inhibitors; further: nearly all actives have a fitted effect of over 30% in size
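RECQ1T1 50 nM; forked duplex (20 bp + 30-nt ss tails) 200 nM, ATP 2 mM final; pH 8.0, 2 mM MgCl2, 2.5 ug/ml poly(dI-dC); 15 min compound preincubation; discontinuous kinetic read over 2 h at RT.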
APEX1 inh: blocks human APE1 abasic DNA cleavage; 350,000 tested, 0.35% active; Potency, µM (top dose mostly 65.8 µM), usual class: inhibitors; recombinant APE1, TAMRA/BHQ-2 abasic DNA cleavage fluorescence; P27695; further: nearly all actives have a fitted effect of over 55% in size
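Quantitative HTS: incision of a TAMRA/BHQ-2 double-stranded substrate bearing a tetrahydrofuran abasic site by 0.75 nM APE1 raises fluorescence. Substrate 50 nM final, added after 15 min compound preincubation at room temperature; progress as third-minus-first kinetic read difference.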
L3MBTL1 block: inhibitors of human L3MBTL1; Potency, µM (top dose mostly 57.1 µM), actives largely listed as inhibitors; AlphaScreen L3MBTL1–H3K9me1 peptide binding; 230,000 tested, 0.66% active; Q9Y468; further: nearly all actives have a fitted effect of over 60% in size
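Displacement of a biotinylated histone H3(1-15) peptide monomethylated at Lys9 (75 nM) from L3MBTL1 (50 nM) was measured by AlphaScreen after a 30 min room-temperature compound incubation; cefsulodin titration served as intraplate control.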
Hits are given with their value; . = inactive; ? = inconclusive; / = no result shown; ! = not active in a repeat; [ ] = another dose, or the depositor's remark. Only a selection was taken, and hits are over-represented in it overall. Unless noted, the call rests on the fitted dose curve; in most records, active means well fitted curve in the direction sought with a large enough effect; inconclusive means small, poorly fitted or top-dose-only effect, or another doubt; inactive means no such curve, though single readings can be large; an effect the other way counts as inactive or inconclusive.

SMILES	JMJD2E inh	BLM inh	GoLoco inh red	RECQ1 helicase	APEX1 inh	L3MBTL1 block
Cc1cccc(-n2c(=O)[nH]c3c(C(N)=O)nc(-c4ccccc4Cl)nc32)c1	1.8µM	.	.	.	?	.
CC(C)N(CCC(=O)c1ccc2ccccc2c1)Cc1ccccc1	35µM	.	.	.	.	.
Cc1cc(Br)cc(C)c1OCC(=O)Nc1ccc(S(=O)(=O)Nc2ncccn2)cc1	/	.	/	/	/	/
COc1c2ccccc2nc2occc12	.	.	.	.	.	/
Cn1cc(CN2CCc3c([nH]c4ccccc34)C2C2CCCCC2)cn1 (stereo not drawn)	20µM	.	.	.	.	.
CC(=O)c1ccc(NS(=O)(=O)c2cnc(N)nc2)cc1	/	.	/	/	/	/
CCOC(=O)c1ccccc1NC(=O)c1cc2c(=O)oc3ccc(C)cc3c2s1	/	.	/	/	/	/
Cc1ccsc1C1NC(=O)c2ccccc2N1 (stereo not drawn)	28µM	.	.	.	.	.
O=C(N/N=C/c1cccc([N+](=O)[O-])c1O)c1cccs1	4µM	.	.	.	.	?
C(=N\Nc1nc2ccccc2[nH]1)/c1cccc2cccnc12	25µM	.	.	.	.	?
CCN1CCS/C1=C/C=C/C1=[N+](CC)CCS1	28.2µM	.	.	.	.	.
Cn1c(N)c(C(=O)COC(=O)CNC(=O)c2ccc(Cl)cc2Cl)c(=O)n(C)c1=O	/	/	/	/	.	.
COc1cc(CCC(O)CC(=O)CCc2ccccc2)ccc1O (stereo not drawn)	.	.	.	.	14µM	.
Cn1c[n+](C)cc1/C=N/O	.	.	4µM	.	.	.
O=C(CCCc1nc2ccccc2s1)NC1CCOC1=O (stereo not drawn)	.	.	.	.	.	.
CCCc1nc2c(=O)n(C)c(=O)nc-2n(C)n1	?	2.82µM	.	?	?	?
Cc1cccc(NC(=O)CN2C(=O)COc3ccc(S(=O)(=O)N4CCC(C)CC4)cc32)c1C	/	.	/	/	/	/
COc1ccc(NC(=O)NCc2c(-n3cccc3)sc3c2CCCC3)c(OC)c1	/	.	/	/	/	/
CCOC(=O)c1c(NC(C)=O)no[n+]1[O-]	.	.	.	.	.	.[11.4 µM]
O=C(/C=C/c1ccoc1)c1ccccc1O	.	.	.	.	.	.
O=C(NCCc1ccc(Cl)cc1)c1ccc2c(c1)N(Cc1ccc(Cl)cc1)C(=O)CS2	/	.	/	/	/	/
CC1(C)CCC[C@]2(C)[C@H]3CC(=O)O[C@]3(C)CC[C@@H]12	/	.	/	.	.	/
CCOC(=O)c1ccc(-n2c(N)c(C(=O)OC)c3nc4ccccc4nc32)cc1	/	.	/	/	/	/
COc1ccc(CCNc2ncnc3c2c(-c2ccccc2)cn3-c2ccc(F)cc2)cc1OC	/	.	/	/	/	/
COc1cc(/C=C/C(=O)Nc2nnc(C(C)(C)C)s2)cc(OC)c1OC	.	.	.	.	.	.
SMILES	JMJD2E inh	BLM inh	GoLoco inh red	RECQ1 helicase	APEX1 inh	L3MBTL1 block
COc1cccc(-c2nnc3sc(-c4ccccc4)nn23)c1	.	.	.	.	.	.
COc1cccc(/C=C/c2onc(C)c2S(=O)(=O)N2CCC(C(=O)N3CCC(C)CC3)CC2)c1	/	.	/	/	/	/
CC/C(=N\Nc1ccc([N+](=O)[O-])cc1[N+](=O)[O-])c1ccc(O)cc1	/	.	/	/	.	/
[O-][n+]1onc2c1CCC(=N/O)/C2=N\Nc1ccccc1	.	32µM	14µM	?	?	?
Cc1ccc(NC(=O)C(Cc2ccccc2)NS(=O)(=O)c2ccc3c(c2)oc(=O)n3C)c(Cl)c1 (stereo not drawn)	/	.	/	/	/	/
COC(=O)c1c(Cl)c2n3ccccc3c(C)c(-c3ccccc3)c-2c1C(=O)OC	?	.	14µM	.	.	?
O=C1C2C3C=CC(C3)C2C(=O)N1CNc1ccc(O)cc1 (stereo not drawn)	?	25.1µM	.	?	?	?
NC(=O)C(=CNc1nc(-c2ccc(Cl)c(Cl)c2)cs1)C(N)=O	7.94µM	?	.	3.55µM	0.631µM	.
O=C1c2ccccc2C(=O)C12OC2c1cccc2ccccc12 (stereo not drawn)	?	18µM	.	.	.	14µM
Cc1ccc(Nc2nc(-c3cccnc3)nc3ccccc23)cc1	.	.	.	.	.	.
CC1=CC(=O)c2ccccc2C1=O	.	18µM!	.	.	.	.
O=c1cc2oc3cc(O)c(O)cc3c(-c3ccccc3[N+](=O)[O-])c-2cc1O	/	0.708µM	/	/	0.134µM	/
Cc1ccc(C2CC(=O)Oc3cc(C)c(Cl)cc32)cc1 (stereo not drawn)	/	.	.	.	.	/
CO[C@H]1OC2O[C@@]3(C)CC[C@H]4[C@H](C)CC[C@@H]([C@H]1C)[C@@]24OO3 (stereo partly drawn)	/	.	.	/	/	/
O=C1C2CC=C(Cl)CC2C(=O)N1CCCCCCN1C(=O)C2CC=C(Cl)CC2C1=O (stereo not drawn)	.	?	.	28.2µM	31.6µM	/
Cc1cccc(NC(=O)CSc2nc(-c3ccccc3)cc(=O)[nH]2)c1C	/	.	/	/	/	/
Cc1cc(=O)oc2c(CN3CCCC3)c(O)ccc12	/	.	/	/	.	/
O=C(O)/C=C/c1ccccc1	/	.	.	/	/	/
C=CC1=C2C=C(C3CC3)N(CCCCO)C=C2C(=O)C(C)(OC(=O)c2ccco2)C1=O (stereo not drawn)	?	.[12.4 µM]	.[14.2 µM]	.[11.5 µM]	.[12.4 µM]	/
O=Nc1c(-c2c(O)[nH]c3cc(Br)ccc23)[nH]c2ccccc12	.	.	.	28µM	.	/
Cc1ccc(C=Nc2ccc(N(C)C)cc2)o1	13µM	.	.	.	.	?
Cc1cc2ccccc2c(=O)[nH]1	?	.	.	.	.	.[11.4 µM]
CSC(=Nc1ccc(Cl)cc1)N[n+]1ccccc1	.	.	7.1µM	.	.	.
CC(=O)Nc1sc(N)nc1-c1ccccc1	.	.	.	.	?	/
CCN(C(=O)CSc1nc2ccccc2n1CC(=O)N(C)C1CCCCC1)c1ccccc1	/	.	/	/	/	/
CCCCC1=CC2=CC(=O)C(C)(OC(=O)CC)C(=O)C2=CN1Cc1ccc2c(c1)OCO2 (stereo not drawn)	18µM!	.[12.4 µM]	.[14.2 µM]	.[11.5 µM]	.[12.4 µM]	/
Cc1cccc(OCC(=O)NCC(=O)N/N=C/c2ccc(O)cc2O)c1	3.2µM	.	.	.	.	/
Cc1ccc(CN(Cc2ccco2)C(=O)c2ccc(Cl)cc2)o1	/	.	/	/	/	/
